Source: PubChem BioAssay AID504332 (National Center for Advancing Translational Sciences (NCATS), 2011)
Hit rate of the full screen: of about 350,000 compounds, about 31,000 (8.9%) were called active. Not shown: some 15% with an inconclusive outcome. What follows is part of a selection rich in actives, with near analogues and random picks from the rest. Where a call stands in place of a potency, no number is given. Unmarked numbers belong to inactive results. The call rests on the fitted dose curve; in most records, active means well fitted inhibition curve with a large enough effect; inconclusive means small, poorly fitted or top-dose-only effect; inactive means no such curve, though single readings can be large or run the other way.

These compounds were tested against Histone-lysine N-methyltransferase EHMT2 (Homo sapiens) (UniProt Q96KQ7) (assay: qHTS Assay for Inhibitors of Histone Lysine Methyltransferase G9a). Conditions: G9a H3K9 monomethylation, AlphaScreen, 2 h; series mostly up to 59 µM.
From the text: Methylated lysines, on the N-terminal tails of histone proteins serve as epigenetic markers to recruit factors that can then modify local chromatin structure to lead to functional consequences. G9a and other members of the SUV39 family of the SET domain-containing superfamily of histone lysine methyltransferases (HMT) have been identified to specifically methylate Lys9 of histone H3 (H3K9). G9a catalyzes the mono- and di-methylation of H3K9 in mammalian euchromatic regions, where the resulting H3K9me2 is indicative of transcriptional repression. […] The inhibition of G9a will result in transcriptional activation and work synergistically with DNA methyltransferase and histone deacetylase inhibitors, to kill cancer cells. This qHTS assay for identification of G9a inhibitors is a chemiluminescence based AlphaScreen (PerkinElmer). Methylation of biotinylated-histone peptide is measured through specific antibody-based detection, in conjunction with streptavidin-coated donor and anti-IgG antibody-coated acceptor beads. The method is particularly well suited for detection of inhibitors acting by the desired histone peptide competitive mechanism and is applicable to testing other HMTs. Although AlphaScreen has significant advantages with its utility in a variety of epigenetic target assays, the primary screening data provided in this deposition should be used with caution due to the prevalence of screening artifacts. An AlphaScreen counterscreen is highly recommended to be run against any putative actives to eliminate non specific artifacts. Alternatively, one can use other AlphaScreen assays in PubChem to filter out promiscuous hits. Quinn et al. A chemiluminescence-based method for identification of histone lysine methyltransferase inhibitors. Mol Biosyst 6(5): 782-8. 2010. PMID: 20567762 [2] Baell,Holloway. New substructure filters for removal of pan assay interference compounds (PAINS) from screening libraries and for their exclusion in bioassays. J Med Chem. 53(7):2719-40. 2010. PMID: 20131845 NIH Molecular Libraries Probe Production Network [MLPCN] NIH Chemical Genomics Center [NCGC] Structural Genomics Consortium (SGC) NIH Grant: 5U54 MH084681-02
To each well of a 1,536w plate, 2ul of HMT enzyme (final 20nM) were added, using a nanoliter dispenser. The G9a- and GLP-inhibitor BIX-01294 (CID: 25150857) are used as an intraplate control, with a 16-point titration in duplicate. A Kalypsys pin-tool transferred 23nl of library compound solution in DMSO to each well. Following a 15 min incubation of enzyme with compounds at room temperature, 1ul mixture of b-H3K9 peptide substrate (final 500nM) and SAM cofactor (final 20uM) were added. Reactions were allowed to proceed at room temperature for 2 hours. Methylated b-H3K9 peptide product was detected with 0.5 ug/mL rabbit polyclonal anti-monomethyl histone H3K9 antibody (Abcam Inc., Cambridge, MA) and 20 ug/mL each streptavidin-coated donor and anti-rabbit IgG acceptor AlphaScreen beads. Antibody and beads were added in a 1ul dispense, for a final volume of 4ul, and plates were incubated, protected from the light, for 10 min at room temperature. Microplates were then read on an EnVision multilabel plate reader using the 1,536 plate HTS AlphaScreen aperture (excitation time 80 ms, measurement time 240 ms).
Further: nearly all actives have a fitted effect of over 75% in size.
Potency means the concentration at half of the fitted maximal effect.

Chain of Histone-lysine N-methyltransferase EHMT2 (Homo sapiens) (Q96KQ7 913-1193 limits assumed): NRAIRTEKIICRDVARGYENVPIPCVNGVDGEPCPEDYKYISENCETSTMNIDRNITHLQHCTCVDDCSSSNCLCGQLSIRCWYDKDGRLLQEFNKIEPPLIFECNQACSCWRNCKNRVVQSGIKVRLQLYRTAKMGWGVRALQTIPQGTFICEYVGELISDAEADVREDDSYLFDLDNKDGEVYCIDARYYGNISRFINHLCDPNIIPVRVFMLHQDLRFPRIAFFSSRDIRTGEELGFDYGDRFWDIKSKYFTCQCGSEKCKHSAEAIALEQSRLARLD

Row | SMILES | Potency | activity, negative = inhibition
1 | Cc1noc(C)c1C(=O)OCC(=O)/C=C1\N(C)c2ccccc2C1(C)C | inactive | –
2 | CCCCN1C(=O)/C(=C/C=C2/C=Cc3ccccc3N2CC)SC1=S | – | 7.58% [at 102 µM]
3 | O=C(Nc1cccc(Cl)c1)OCc1ccccn1 | inactive | –
4 | O=S(=O)([N-]c1nc2ccccc2nc1-[n+]1ccc(Cc2ccccc2)cc1)c1ccc(Br)s1 | 11.2 µM (active) | –
5 | COCCCNC(=S)NCCNc1nc2cc(C)c(C)cc2cc1C#N | inactive | –
6 | O=C(CN1C(=O)COc2ccc(S(=O)(=O)N3CCOCC3)cc21)N1CCN(c2cccc(Cl)c2)CC1 | inactive | –
7 | Cc1ccccc1NC(=O)Cc1nc(COC(=O)c2ccc(C(F)(F)F)cc2)cs1 | – | 5.04% [at 12.7 µM]
8 | CC(NCC(=O)Nc1cc(Cl)cc(Cl)c1)c1ccccc1 (stereo unspecified) | – | -0.468% [at 102 µM]
9 | Cc1ccc(-c2csc(NC(=O)c3cnccn3)n2)cc1C | inactive | –
10 | CCOC(=O)C1CCCN(C(=O)/C=C/c2ccc(OC)cc2)C1 (stereo unspecified) | inactive | –
11 | CC(C)(C)c1cc(P(=O)(c2ccccc2)c2ccccc2)ccc1O | inactive | –
12 | CN(Cc1ccccc1)C(=O)CSc1nc2ccccc2[nH]1 | inactive | –
13 | CC(C(=O)N(C)CC(=O)Nc1ccccc1C(F)(F)F)N1C(=O)c2ccccc2C1=O (stereo unspecified) | – | 8.77% [at 12.7 µM]
14 | Cc1cc(C)c(NC(=O)c2cc3sc(Cl)cc3n2C)c(C)c1 | inactive | –
15 | CCOCCCNC(=O)c1cc2c(=O)n3ccccc3nc2s1 | inactive | –
16 | Cc1ccc(/C=C/C(=O)Nc2ccc([N+](=O)[O-])c(NC(=O)/C=C/c3ccc(C)o3)c2)o1 | 22.4 µM (active) | –
17 | CC(CNC(=O)c1ccc(N)cc1)NC(=O)c1ccc(N)cc1 (stereo unspecified) | inactive | –
18 | O=S(=O)(NCCc1ccncc1)c1ccccc1 | inactive | –
19 | CC(=O)c1c(C)oc2ccc(NS(=O)(=O)c3ccc(C(=O)O)cc3)cc12 | inactive | –
20 | O=C(Nc1ccccc1N1CCOCC1)c1ccc(OCc2cscn2)cc1 | inactive | –
21 | COc1ccc(-c2ccc(CNCCCN3CCOCC3)o2)cc1Cl | 50.1 µM (active) | –
22 | CC(=O)c1cccc(NC(=O)c2cc(C)nn2-c2ccccc2)c1 | inactive | –
23 | Cc1cc(NC(=O)c2ccc(-c3ccc(Cl)cc3)o2)cc(-c2nc3ncccc3o2)c1O | inactive | –
24 | CCOC(=O)c1ccc(NC(=O)CC2C(=O)N(c3ccccc3)C(=O)N2Cc2cccs2)cc1 (stereo unspecified) | inactive | –

Row | SMILES | Potency | activity, negative = inhibition
25 | Cc1oc2cc([N+](=O)[O-])c(O)c([N+](=O)[O-])c2c1C(=O)c1ccc(Br)cc1 | 17.8 µM (active) | –
26 | N#Cc1ccsc1NC(=O)CN1CCCCC1 | inactive | –
27 | O=C(CCSCc1ccccc1F)N1CCN(c2ccc(Cl)cc2)CC1 | inactive | –
28 | Cc1nc(-c2ccccc2)sc1-c1nnc(C2CC2)o1 | inactive | –
29 | CC(C)(C)c1ccc(C(=O)N2CCC(c3nc(-c4ccc(S(=O)(=O)N5CCCC5)cc4)no3)CC2)cc1 | inactive | –
30 | COc1ccc(CSc2nnnn2-c2ccc(C(=O)O)cc2)cc1 | – | 17.8% [at 102 µM]
31 | Cc1ccc(-n2c(SCC(=O)Nc3cccc(F)c3)nc3c(oc4ccccc43)c2=O)cc1C | inactive | –
32 | COC(=O)c1ccc(C(=O)OC)c(NC(=S)N2CCN(c3ccc(F)cc3)CC2)c1 | 44.7 µM (active) | –
33 | COC(=O)CN1C(=O)C(C)(C)Oc2ccc(C(=O)Nc3cccc(OC)c3)cc21 | – | 15.9% [at 102 µM]
34 | CC(=O)N1CCOc2ccc(S(=O)(=O)N3CCN(c4cccc(C(F)(F)F)c4)CC3)cc21 | – | 2.97% [at 102 µM]
35 | CN(C)CCCn1c(SCc2ccc(Cl)cc2)nnc1-c1ccncc1 | – | 14% [at 0.501 µM]
36 | COc1cccc(-c2nc(CS(=O)CC(=O)NCc3ccc(F)cc3)c(C)o2)c1 (stereo unspecified) | inactive | –
37 | COc1ccc(-n2c(=O)c3c(c4cc(OC)ccc4n3C)n(Cc3cccc(C)c3)c2=O)cc1 | inactive | –
38 | Cc1nc(N)sc1N=Nc1c(C)n(C)n(-c2ccccc2)c1=O | – | -3.39% [at 12.7 µM]
39 | CC(C)c1ccc2oc(-c3cc(NC(=O)c4cccs4)ccc3Cl)nc2c1 | inactive | –
40 | O=C(c1cccnc1)N(c1cc2sc(=O)oc2c2ccccc12)S(=O)(=O)c1ccccc1 | 1.12 µM (active) | –
41 | COc1ccc(CCNC(=O)c2cnc3sc(N4CCCCCC4)nn3c2=O)cc1OC | inactive | –
42 | Cc1ccc2oc3c(c(=O)c2c1)C(c1ccc(O)cc1)N(Cc1ccc2c(c1)OCO2)C3=O (stereo unspecified) | inactive | –
43 | CCc1c(C)sc(NC(=O)C2c3ccccc3Oc3ccccc32)c1C(=O)OC(C)C | inactive | –
44 | COC(=O)CCc1sc(Nc2ccc(Br)cc2)nc1-c1ccc(OC)cc1 | 35.5 µM (active) | –
45 | CC(C)(C)C(=O)COC(=O)c1cc(S(=O)(=O)N2CCCCC2)ccc1N1CCOCC1 | – | -0.482% [at 102 µM]
46 | COc1ccccc1-n1cn[nH]c1=S | – | -42.9% [at 12.7 µM]
47 | CC(=O)c1c(C)n(-c2ccc(C)cc2)c2ccc(O)cc12 | inactive | –
48 | O=C(Oc1ccc([N+](=O)[O-])cc1)c1ccc2ccccc2n1 | 12.6 µM (active) | –

Row | SMILES | Potency | activity, negative = inhibition
49 | COc1cccc(N2CC(NC(=O)c3ccc4ccccc4c3)CC2=O)c1 (stereo unspecified) | – | 2.32% [at 102 µM]
50 | CN1/C(=c2/s/c(=C3/C(=O)N(c4ccccc4)NC3=Nc3ccccc3)n(C)c2=O)C(C)(C)c2ccccc21 | 10 µM (active) | –
51 | N#C/C(=C\c1ccccc1C(F)(F)F)C(=O)Nc1ccccc1F | inactive | –
52 | Cc1ccc(Nc2ccccc2N)cc1 | inactive | –
53 | COc1ccc(NC(=O)CS(=O)(=O)c2ccccc2)cc1 | inactive | –
54 | CN(C)C(=O)c1ccc(NC(=O)COC(=O)c2cc3c(s2)CCCCC3)cc1 | 3.55 µM (active) | –
55 | Nc1ccc(N=Nc2ccccc2Cl)c(N)n1 | 28.2 µM (active) | –
56 | Cc1cc(C)c2nc(-c3cccnc3)cc(C(=O)Nc3ccc(S(=O)(=O)Nc4onc(C)c4C)cc3)c2c1 | 50.1 µM (active) | –
57 | COc1ccc(S(=O)(=O)NC(C)C(=O)N2CCCCCC2)cc1 (stereo unspecified) | inactive | –
58 | COc1cccc(N2CCN(C(=O)CCCCCn3c(=O)[nH]c4ccccc4c3=O)CC2)c1 | inactive | –
59 | O=C(CCNS(=O)(=O)c1cccs1)N1CCN(c2ccc(F)cc2)CC1 | inactive | –
60 | CNC(=S)NNC(=O)c1sccc1OCc1ccccc1 | 50.1 µM (active) | –
61 | O=C(NC1CCCCC1)c1ccc(-c2ccc(Cl)cc2)o1 | 44.7 µM (active) | –
62 | O=C(COC(=O)c1cccs1)NCc1cccs1 | inactive | –
63 | Cc1ccc(Cl)cc1NC(=O)CCS(=O)(=O)c1ccc(Br)s1 | inactive | –
64 | Cc1nnc(NCCO)c2ccccc12 | – | -4.86% [at 102 µM]
65 | Cc1nnc(NC(=O)Nc2ccc(Cl)c(Cl)c2)s1 | inactive | –
66 | Cc1nn(CC(=O)NCCc2ccccc2)c(=O)c2c1sc1ccccc12 | inactive | –
67 | CCCCc1ccc(NC(=S)N2CCCC(CO)C2)cc1 (stereo unspecified) | inactive | –
68 | COc1cc(NC(=O)COC(=O)CSc2ccc3ccccc3c2)c(C)cc1[N+](=O)[O-] | inactive | –
69 | S=c1[nH]nc(-c2ccc(Cl)cc2)n1CC1CCCO1 (stereo unspecified) | 7.94 µM (active) | –
70 | Cc1cccc(-n2ccnc2SCC(=O)Nc2cc(C(F)(F)F)ccc2Cl)c1 | 14.1 µM (active) | –
71 | COc1ccc(CCNCc2c(C(=O)O)c(C)n(Cc3cccc(C)c3)c2C)cc1OC | inactive | –
72 | Cn1c(=O)nc2n(-c3ccc(Br)cc3)c3cccc(Cl)c3cc-2c1=O | inactive | –

Row | SMILES | Potency | activity, negative = inhibition
73 | Cc1cc(C)nc(S/C=C/C(=O)c2ccccc2)n1 | 22.4 µM (active) | –
74 | O=c1[nH]c(SCc2ccccc2)nnc1-c1ccccc1 | inactive | –
75 | COc1ccc(OC)c(NC(=O)CSC2=Nc3ccccc3C3=NC(CC(=O)NCCc4ccccc4)C(=O)N23)c1 (stereo unspecified) | inactive | –
76 | O=C(NCc1ccncc1)C1CCCN(S(=O)(=O)c2ccc(Br)cc2)C1 (stereo unspecified) | – | -5.72% [at 102 µM]
77 | COC(=O)c1ccc2c(C(C)(C)O)c(C(C)(C)O)[nH]c2c1 | inactive | –
78 | Cc1n[nH]c(=S)n1/N=C/c1ccc(Br)o1 | 3.16 µM (active) | –
79 | COC(=O)c1ccc(OCC(=O)NC(C)(C)C)cc1 | inactive | –
80 | CC(=O)c1ccc(N2CCN(C(=O)c3ccc(Cl)c(S(=O)(=O)NC4CC4)c3)CC2)c(F)c1 | inactive | –
81 | CC(=O)Nc1ccc(OCC(O)CN2CCN(c3ccccc3Cl)CC2)cc1 (stereo unspecified) | inactive | –
82 | COc1ccc(Cl)cc1CSc1ncn[nH]1 | inactive | –
83 | Cc1ccc2nc(NC(=O)C3CCN(S(=O)(=O)c4ccc5c(c4)oc(=O)n5C)CC3)sc2c1 | inactive | –
84 | CCc1cccc(CC)c1NC(=O)Cn1c(=O)c(-c2cc(C)ccc2NC(C)=O)nc2ccccc21 | inactive | –
85 | O=S(=O)(c1ccc(Br)cc1)c1nnn2c1nc(N1CCOCC1)c1sccc12 | inactive | –
86 | O=C1CN(C(=O)COC(=O)C2CC(=O)N(Cc3ccco3)C2)c2ccccc2N1 (stereo unspecified) | 50.1 µM (active) | –
87 | Cc1ccc(NC(=O)c2cn3c4c(ccc(Cl)c4c2=O)OC(C)C3)cc1C (stereo unspecified) | inactive | –
88 | FC(F)(F)c1cccc(Nc2ncnc3ccccc23)c1 | – | 8.16% [at 12.7 µM]
89 | O=C(C1CC(=O)N(C2CCCC2)C1)N1CCN(c2cccc(C(F)(F)F)c2)CC1 (stereo unspecified) | inactive | –
90 | COc1ccc(Cl)cc1S(=O)(=O)N1CCC(O)(c2ccc(Cl)cc2)CC1 | inactive | –
91 | O=C(Cn1nc(Cc2cccnc2)c2ccccc2c1=O)N1CCN(c2ccccc2F)CC1 | inactive | –
92 | Oc1ccccc1/C=N/n1c(-c2cccs2)n[nH]c1=S | 1.58 µM (active) | –
93 | CCCn1c(N)c(C(=O)CSc2nnc3n2CCCCC3)c(=O)[nH]c1=O | inactive | –
94 | COc1cc(C2CC(=O)N3CN(Cc4ccccc4)CSC3=C2C#N)ccc1OCc1ccccc1 (stereo unspecified) | 0.891 µM (active) | –
95 | CCC(=O)N1CCc2cc(S(=O)(=O)NC(C(=O)Nc3ccc(C(C)=O)cc3)C(C)C)ccc21 (stereo unspecified) | inactive | –
96 | COC(=O)c1ccccc1NC(=O)CSc1ccccn1 | inactive | –
